Assay outcomes deposited in PubChem by National Center for Advancing Translational Sciences (NCATS).
In the library only some 8.7% were active in any assay of this set; here they are far more common.
VACV Venus inh – vaccinia inhibition (Venus reporter); Vaccinia virus Venus reporter expression, fluorescence; Potency, µM (doses to about 36.5 µM), usual class: inhibitors; 330,000 tested, 0.46% active; calls by dose curve; tested in A549 cells; also: nearly all actives have a fitted effect of over 30% in size
Pf growth 96h – P. falciparum growth inhibition at 96 hours. P. falciparum luciferase reporter growth, 96 h. Potency, µM (series often up to 28.7 µM), usual class: inhibitors. 320,000 tested, 6.9% active
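Compounds incubated with erythrocytes infected by luciferase-expressing P. falciparum (2% hematocrit, 0.05% parasitemia final) for 96 hours, 37 C in 5% CO2. Growth inhibition scored as decreased luciferase luminescence.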
Pf growth 48h – inhibits P. falciparum growth in the first generation, 48 h. AID 504832. Potency, µM (doses to about 28.7 µM), most hits filed as inhibitors. 310,000 tested, 5.9% active. P. falciparum luciferase growth in erythrocytes, 48 h
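Parasite viability was followed by luminescence of a genomically integrated firefly luciferase. Cultures held 0.1% parasitemia at 2% hematocrit (final), incubated under 5% CO2 at 37 C.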
AMA1-RON2 inh – inhibitors of Plasmodium falciparum AMA1-RON2 interaction. Potency, µM (titrated, usually from 58.2 µM), most hits filed as inhibitors. 360,000 tested, 0.2% active. AID 720542. AlphaScreen AMA1-biotinylated RON2 peptide binding; also: nearly all actives have a fitted effect of over 45% in size
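AMA1 (3D7) with his tag at 25 nM final met compounds first, then biotinylated RON2 peptide at 25 nM; detection used donor plus acceptor beads, 10 µg/mL apiece, read by AlphaScreen after 30 min at room temperature.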
Vaccinia mCherry – vaccinia inhibition (mCherry reporter); Vaccinia virus mCherry reporter infection, fluorescence; Potency, µM (doses to about 36.5 µM), usual class: inhibitors; 310,000 tested, 0.63% active; AID 720579; calls by dose curve; tested in A549 cells; also: nearly all actives have a fitted effect of over 35% in size
Numbers stand for hits; n = inactive; u = inconclusive; x = no result shown; ! = not active in a repeat; [ ] = remark or other dose. Unless noted, calls follow the shape of the dose curve; as a rule, active = well fitted curve in the direction sought with a large enough effect; inconclusive = small, poorly fitted or top-dose-only effect, or another doubt; inactive = no such curve, though single readings can be large; an effect the other way counts as inactive or inconclusive.

SMILES | VACV Venus inh | Pf growth 96h | Pf growth 48h | AMA1-RON2 inh | Vaccinia mCherry
COc1cccc(NC(=O)c2cc3c(-c4ccc(Cl)cc4)nn(C)c3s2)c1 | n | x | x | x | n
CCn1cc(C(=O)N[C@@H](CCSC)C(=O)NCCO)c(=O)c2cc3c(cc21)OCO3 | n | 6.6µM | 8.3µM | n | n
CCCOc1ccccc1C(=O)Nc1nc2c(s1)CCCC2 | n | x | x | x | n
Cc1ccc(Cn2c(O)c(N=NC(=S)Nc3ccccc3F)c3ccccc32)cc1 | x | n | u | n | x
Cc1ccnc2nc(NC(=O)c3ccccc3Cl)nn12 | n | x | x | x | n
O=C(O)CCc1cccc2ccccc12 | n | x | x | x | n
Cc1ccc(S(=O)(=O)N2CCN(c3nc(Nc4ccccc4O)nc4ccccc34)CC2)cc1 | n | x | x | x | n
COc1ccccc1C(=O)O/N=C(/c1ccncc1)c1ccc([N+](=O)[O-])cc1 | n | 5.2µM | u | n | n
CC(C)Cc1nc2cc(NS(=O)(=O)N(C)C)cc(C(=O)N3CCOc4ccccc4C3)c2n1C | n | x | x | x | n
Cc1cc(NC(=O)CSc2ccc3nnc(-c4ccc(Cl)cc4)n3n2)no1 | x | n | x | n | x
CC(=O)Nc1ccc(C(=O)NCCCOC(C)C)cc1 | n | n | n | n | n
O=C(c1cc(C2CC2)nn1-c1ccccc1)N1CCN(S(=O)(=O)c2ccc(F)cc2)CC1 | n | x | x | n | n
O=C(CSc1ncn[nH]1)NCCC(c1ccccc1)c1ccccc1 | n | 10µM | u | n | x
CCCCCn1c(SCC#N)nc2cc(C(=O)NCC3CCCO3)ccc2c1=O (stereo unspecified) | x | 4.7µM | n | n | x
C=CCn1c(C2CC2)n[nH]c1=S | x | n | n | n | x
O=C(CSc1nc2ccccc2c(=O)n1CC1CCCCC1)N1CCOCC1 | u | 13.1µM | 9.28µM | n | x
c1ccc2c(c1)[IH]c1ccccc1-2 | 11µM | x | x | n | u
CCCCCOc1ccc(NC(=O)Cn2c(-c3cncs3)nc3ccccc32)cc1 | u | x | x | x | n
COc1cccc(C(C(=O)NC2CCCCC2)N(C(=O)c2ccccn2)c2cccnc2)c1 (stereo unspecified) | n | 1.7µM | n | n | n
COCCCn1c(=O)c2sccc2n2c(CCCC(=O)Nc3ccc(F)c(F)c3)nnc12 | n | x | x | x | n
O=C(C[n+]1ccc(/C=N/O)cc1)NC1CCCCC1 | n | n | 10µM | n | n
CCOc1ccc(CC(=O)NC2CC(=O)N(c3ccc4c(c3)OCCO4)C2)cc1 (stereo unspecified) | n[7.34 µM] | x | x | x | n[7.34 µM]
CCC1Oc2ccc(C)cc2N(CC(=O)N2CCN(c3ccccc3OC)CC2)C1=O (stereo unspecified) | n | x | x | x | n
Fc1ccc(CN2CCN(c3ncnc4scc(-c5ccccc5)c34)CC2)cc1 | x | 10.4µM | u | n | x
COC(=O)c1c(OCc2ccccn2)cc(=O)n2c1CCN(Cc1ccc3nsnc3c1)CC2 | n | x | x | x | n
SMILES | VACV Venus inh | Pf growth 96h | Pf growth 48h | AMA1-RON2 inh | Vaccinia mCherry
COc1ccc(C2CC(c3ccccc3)=NN2c2ccc(Cl)c(C(=O)O)c2)cc1 (stereo unspecified) | n | u | n | n | n
N#CCC(=O)Nc1nc(-c2ccc3c(c2)OCCO3)cs1 | n | 10µM | n | n | n
COc1cc2c(cc1Cl)/C(=C\CCN(C)C)c1ccccc1S2 | u | 10.4µM | 10.4µM | n | u
COc1ccc(OC)c(-c2c3cc(O)c(=O)cc-3oc3cc(O)c(O)cc23)c1 | n | n | 10µM | 2µM | n
COc1ccccc1NC(=O)N(CCCN1CCOCC1)Cc1cc2cc3c(cc2[nH]c1=O)OCO3 | n | 8.3µM | n | n | x
Cc1ccc(C)n1-c1sc2c(c1C#N)CCCC2 | n | u | n | n | n
COc1ccc(-c2nnc(Sc3nc4ccccc4o3)c3ccccc23)cc1 | 11µM | n | n | n | 8.9µM
Cc1cc(C(=O)CN2C(=O)NC3(CCCc4sccc43)C2=O)c(C)n1-c1ccccc1 (stereo unspecified) | n | u | u | n | n
COc1ccc(OCC(=O)Nc2ccccc2N2CCCCC2)cc1 | n | n | u | n | n
CCOC(=O)Cn1c(=O)oc2cc(S(=O)(=O)N3CCN(c4cccc(Cl)c4)CC3)ccc21 | n | x | x | x | n
Cc1cc(Nc2nc3ccccc3[nH]c2=O)n(-c2ccccc2)n1 | 8.9µM | n[5.75 µM] | u | n | 7.1µM
CN(C)S(=O)(=O)c1ccc(N2CCCC2)c(C(=O)NNC(=O)c2ccccc2)c1 | x | u | 7.38µM | n | x
COc1cccc(CN2CCN(Cc3cccc(F)c3)CC2)c1 | x | u | n | 15.8µM | x
CCCCN1CC[C@H]2C=CC[C@@H](C(=O)NC3CCCCC3)[C@H]2C1=O | n | x | x | x | n
N#Cc1cc(-c2ccccc2)nc(NN)n1 | u | 10µM | u | n | u
Cc1ccc(O)c2ncccc12 | x | u | n | x | x
CCN(/N=C/C=C/c1ccccc1)c1cc(=O)n(C)c(=O)[nH]1 | n | 7.38µM | u | n | n
Cc1cccc(N2C(=O)N(CC(=O)C(C)(C)C)c3ccccc3S2(=O)=O)c1C | n | x | x | x | n
COc1ccc(NC(=O)NC2CCCc3ccccc32)cc1OC (stereo unspecified) | x | n | n | n | x
CCCCOc1ccc(C(=O)N2CCCC2)cc1 | x | x | n | n | x
Cc1ccc2c(Cl)cc(Cl)c(OCC(=O)Nc3cc(C)on3)c2n1 | x | n | n | x | x
C/C(=N\Nc1ccc(C(=O)c2c(C)cc3ccccn23)cc1[N+](=O)[O-])c1ccc(O)cc1 | n[7.34 µM] | u | 9.3µM | n | n[7.34 µM]
Cc1c(C(=O)Nc2cccc(C#N)c2)sc2nc3n(c(=O)c12)CCCCC3 | n | x | x | x | n
Cc1cc(NC(=O)CSc2ccc(Cl)cc2)no1 | x | u | n | n | x
O=C(CCn1c(=O)c2cccn2c2cccnc21)Nc1ccccc1Br | n | x | x | x | n
SMILES | VACV Venus inh | Pf growth 96h | Pf growth 48h | AMA1-RON2 inh | Vaccinia mCherry
COc1ccccc1-c1c(C)oc2c(CN3CCCC(C)C3)c(O)ccc2c1=O (stereo unspecified) | n | 10.4µM | 13.1µM | n | n
Cc1nc(N2CCN(C)CC2)c2sc(=S)n(C)c2n1 | x | 9.3µM | x | n | x
COc1cc(Cl)c(C)cc1NC(=O)c1sc2nc3n(c(=O)c2c1C)CCCCC3 | n | x | x | x | n
CCN(CCCNC(=O)CC(C(=O)N1CCc2ccccc21)n1ccnc1)c1cccc(C)c1 (stereo unspecified) | x | u | 10µM | u | x
O=C(c1ccco1)N(Cc1cc2cc3c(cc2nc1N1CCOCC1)CCC3)CC1CCCO1 (stereo unspecified) | n | x | x | x | n
COc1ccc(-c2nc(C)c(CCNC(=O)c3c(F)cccc3F)s2)cc1 | n | x | x | x | n
O=C1C=C(NC2CCCCC2)CCC1 | n | 13µM | 13µM | n | n
COc1ccc(C2(c3ccc(OC)cc3)NC(=O)N(Cn3nnc4ccccc4c3=O)C2=O)cc1 | x | u | 12µM | n | x
CCCCOc1ccc(/C=C/C(=O)OCC(=O)N2CC(=O)Nc3ccccc32)cc1OCC | u | u | 10µM | n | n
CCN(N=O)c1ccc(/C=C2\C=Cc3ccccc32)cc1 | n | x | x | x | n
